Bioassay records deposited in PubChem by National Center for Advancing Translational Sciences (NCATS).
Tau fluor cs – counter-screen for tau fibril formation inhibitors; tau K18 P301L Alexa594 fluorescence, heparin fibrillization; Potency, µM (series often up to 57.7 µM), for the others: top-dose activity change, negative = decrease; 280,000 tested, 0.93% active; further: nearly all actives have a fitted effect of over 55% in size
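Human tau K18 P301L (15 uM unlabeled, 0.24 uM Alexa 594-labeled) in 100 mM sodium acetate pH 7 with 20 uM heparin, 6 hr at 37 C. ThT 30 uM added, 1 hr ambient; Alexa 594 FP and total fluorescence read at 555/632 nm.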
Tau FP inhib – tau fibrillization inhibition (FP); P10636; K18 P301L tau heparin fibrillization, Alexa594 FP, 6 h; Potency, µM (highest dose often 57.7 µM), for inactives: at the top dose activity, negative = inhibition, most hits filed as inhibitors; 280,000 tested, 0.39% active; AID 1468; further: nearly all actives have a fitted effect of over 55% in size
Target sequence (P10636 561-689 P618L limits assumed): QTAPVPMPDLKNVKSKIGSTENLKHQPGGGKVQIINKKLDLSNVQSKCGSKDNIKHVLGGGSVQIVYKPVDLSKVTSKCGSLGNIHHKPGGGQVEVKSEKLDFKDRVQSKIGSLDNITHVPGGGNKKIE
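Human K18 P301L fragment (15 uM unlabeled plus 0.24 uM Alexa 594-labeled) in 100 mM sodium acetate pH 7 with compound, aggregation induced by 20 uM heparin for 6 hr at 37 C. ThT (30 uM) added for 1 hr, then Alexa 594 FP read.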
Tau ThT inhib – blocks human tau fibril formation measured by thioflavin T | P10636 | recombinant tau K18 P301L (four-repeat tau fragment), heparin-induced fibrillization, ThT fluorescence | Potency, µM (series often up to 57.4 µM), without a hit: top-dose activity, negative = inhibition, actives largely listed as inhibitors | 270,000 tested, 2.1% active | AID 1460; further: nearly all actives have a fitted effect of over 55% in size
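In this qHTS, human K18 P301L tau is incubated with compound and heparin for 6 hr at 37 C, and Thioflavin T fluorescence then reports fibril load.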
RORgamma inh – inhibitors of mouse ROR gamma transcriptional activity. P51450. Drosophila S2 Gal4-RORgamma UAS-luciferase reporter, 20 h. Potency, µM (titrated, usually from 53.6 µM), inactives show at the top dose activity change, negative = inhibition, actives largely listed as inhibitors. 310,000 tested, 5.4% active; further: nearly all actives have a fitted effect of over 60% in size
Target sequence (P51450 whole entry, looked up, the tested form may be a part): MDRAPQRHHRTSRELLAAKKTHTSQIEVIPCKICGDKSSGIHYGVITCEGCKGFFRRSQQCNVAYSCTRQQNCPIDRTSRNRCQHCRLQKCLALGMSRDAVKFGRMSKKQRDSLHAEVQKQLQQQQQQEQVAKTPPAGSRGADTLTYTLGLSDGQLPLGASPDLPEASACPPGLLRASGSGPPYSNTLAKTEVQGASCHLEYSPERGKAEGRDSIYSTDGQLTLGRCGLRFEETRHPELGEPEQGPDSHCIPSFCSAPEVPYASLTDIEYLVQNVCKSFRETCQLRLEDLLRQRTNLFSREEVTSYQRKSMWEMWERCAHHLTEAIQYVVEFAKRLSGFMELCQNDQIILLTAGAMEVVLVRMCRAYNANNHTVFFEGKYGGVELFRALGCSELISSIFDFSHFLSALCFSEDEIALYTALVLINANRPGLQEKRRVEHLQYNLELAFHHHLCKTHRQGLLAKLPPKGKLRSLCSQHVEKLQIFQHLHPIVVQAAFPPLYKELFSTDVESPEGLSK
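Luciferase reporter read in Schneider cells carrying Gal4-RORγ (mouse) and UAS-Photinus luciferase; cells given compound 1 h before 700 uM copper sulfate induction, then incubated 20 h at ambient temperature.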
Gal4-VP16 FLuc – inhibits Gal4-VP16 luciferase reporter, ROR gamma counter-screen; Drosophila S2 Gal4-VP16 UAS-luciferase, luminescence, 20 h; 310,000 tested, 3.5% active; AID 2546; Potency, µM (top dose mostly 53.6 µM), without a hit: at the top dose activity, negative = inhibition, hits mostly inhibitors;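 further: Gal4-VP16 expression switched on by copper sulfate through the metallothionein promoter; nearly all actives have a fitted effect of over 50% in size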
* hit, by the source's call; [ ] = remark or other dose. This is a sample that favours compounds with a hit; in the whole collection about 7.3% have one here. The call rests on the fitted dose curve; in most records, active means well fitted curve in the direction sought with a large enough effect; inconclusive means small, poorly fitted or top-dose-only effect, or another doubt; inactive means no such curve, though single readings can be large; an effect the other way counts as inactive or inconclusive. On the % scale 0 is the no-effect control and ±100 the full control effect; potency means the concentration at half of the fitted maximal effect.

CCC(NC(=O)CCc1c(C)c2cc3c(-c4ccccc4)coc3cc2oc1=O)C(=O)O (centres undefined) was read as RORgamma inh -34.1% and Gal4-VP16 FLuc -22.4%.
`Cc1noc(C)c1C(=O)N1CCC2(CCN(Cc3nccs3)CC2)CC1` gave RORgamma inh 0.8% and Gal4-VP16 FLuc -2.6%.
`COc1ccc2c(c1)OC(C)(C)C(c1ccccc1)C2c1ccc(OCCN2CCCC2)cc1` (centres undefined) gave RORgamma inh -22.3% and Gal4-VP16 FLuc -14.1%.
Screening O=[N+]([O-])c1ccc(O)c(/C=N/Nc2nc3ccccc3[nH]2)c1 returned Tau fluor cs inconclusive, Tau FP inhib 4.7%, Tau ThT inhib 8.91µM*, RORgamma inh 6.31µM* and Gal4-VP16 FLuc 5.62µM*.
For Cc1ccc2cc(CN(CC3CCCO3)C(=O)NC3CCCCC3)c(=O)[nH]c2c1C (centres undefined) the results were Tau fluor cs -0.9%, Tau FP inhib 7.1%, Tau ThT inhib -8.5%, RORgamma inh 3.16µM* and Gal4-VP16 FLuc inconclusive.
COc1ccc(O)c(/C=N/Nc2nc3ccccc3[nH]2)c1 was read as Tau fluor cs inconclusive, Tau FP inhib 6.6%, Tau ThT inhib 14.1µM*, RORgamma inh inconclusive and Gal4-VP16 FLuc inconclusive.
`CC1CCC2C(=O)N3C(CCC(C)[C@@H]3c3ccc(-c4ccco4)cc3)C(=O)N2C1c1cccc(N2CCCC2=O)c1` (some centres undefined) gave Tau fluor cs 3.3%[11.6 µM], Tau FP inhib 4.4%[11.6 µM], Tau ThT inhib 7.6%[11.5 µM], RORgamma inh 40.0%[10 µM] and Gal4-VP16 FLuc inconclusive.
`CN1CCN(C(=S)NC(=O)c2ccc(S(=O)(=O)N3CCOCC3)cc2)CC1` gave Tau fluor cs 6.8%, Tau FP inhib -2.2%, Tau ThT inhib 2.3%, RORgamma inh 10µM* and Gal4-VP16 FLuc inconclusive.
For O=C(c1cc2sccc2n1Cc1ccccc1)N1CCN(c2nc3ccccc3s2)CC1 the results were Tau fluor cs -18.2%, Tau FP inhib 3.8%, Tau ThT inhib inconclusive, RORgamma inh -25.9% and Gal4-VP16 FLuc 10µM*.
`COc1ccc(Cn2c(=S)[nH]c3cc(OC)c(OC)cc3c2=O)cc1` gave Tau fluor cs 6.2%, Tau FP inhib 9.2%, Tau ThT inhib 9.3%, RORgamma inh 3.55µM* and Gal4-VP16 FLuc inconclusive.
COc1ccc(-c2nn(-c3ccccc3)cc2/C=N/N2C(=O)CSC2=S)cc1 was read as Tau fluor cs -24.6%, Tau FP inhib inconclusive, Tau ThT inhib inconclusive, RORgamma inh inconclusive and Gal4-VP16 FLuc inconclusive.
For CCC/C=C/C(C)O (centres undefined) the results were Tau fluor cs -3.5%, Tau FP inhib -1.2%, Tau ThT inhib -2.8%, RORgamma inh -4.5% and Gal4-VP16 FLuc 0.7%.
Screening Cc1cccc(C(C)C)c1NC(=O)COC(=O)CCN1C(=O)C2CC=CCC2C1=O (centres undefined) returned RORgamma inh 7.2% and Gal4-VP16 FLuc -1.8%.
For O=C(N/N=C/c1ccccn1)c1cccc(S(=O)(=O)Nc2ccccc2Cl)c1 the results were Tau fluor cs -13.6%, Tau FP inhib -1.1%, Tau ThT inhib -15.9%, RORgamma inh 20µM* and Gal4-VP16 FLuc inconclusive.
Cc1nnsc1C(=O)Nc1ccc(S(=O)(=O)N2CCCCC2)cc1 was read as RORgamma inh 3.4% and Gal4-VP16 FLuc -2.5%.
Screening N#Cc1nc(COc2ccccc2Cl)oc1NCCc1ccccc1 returned Tau fluor cs inconclusive, Tau FP inhib -5.6% and Tau ThT inhib inconclusive.
CCn1c(O)c(/C=N/N=C/c2ccc(OC)cc2)c2cc(C3=NNC(=O)CC3)ccc21 was read as Tau fluor cs -2.7%, Tau FP inhib -0.1%, RORgamma inh -0.9% and Gal4-VP16 FLuc -0.9%.
`Cc1ccc(S(=O)(=O)N(Cc2ccccc2)c2ccccc2C(=O)N2CCCCC2)cc1` gave RORgamma inh -30.8% and Gal4-VP16 FLuc -11.2%.
CCCCCCCCc1nc(=S)[nH][nH]1 was read as Tau fluor cs -5.9%, Tau FP inhib -3.3%, Tau ThT inhib -7.7%, RORgamma inh 10µM* and Gal4-VP16 FLuc inconclusive.
CCOC(=O)c1cccc(NC(=O)c2cn(-c3cccc(OC)c3)c(=O)c3ccccc23)c1 was read as Tau fluor cs 3.2%, Tau FP inhib -2.5% and Tau ThT inhib -1.4%.
`CCOC(=O)N1N=C(c2ccc(C)cc2)CC1(O)C(F)(F)F` (centres undefined) gave Tau fluor cs 2.0%, Tau FP inhib 10.1%, Tau ThT inhib 2.3%, RORgamma inh 6.31µM* and Gal4-VP16 FLuc 6.31µM*.
`COC(=O)c1ccccc1-c1ccc(/C=N/Nc2nc(N3CCCC3)nc(N3CCCC3)n2)o1` gave Tau fluor cs inconclusive, Tau FP inhib 18.6%, Tau ThT inhib inconclusive, RORgamma inh inconclusive and Gal4-VP16 FLuc inconclusive.
For N#C/C(=N\Nc1ccc(S(=O)(=O)N2CCOCC2)cc1)C(N)=S the results were Tau fluor cs -16.8%, Tau FP inhib -0.2%, Tau ThT inhib inconclusive, RORgamma inh inconclusive and Gal4-VP16 FLuc -1.6%.
Screening CCC(=O)N1CCc2cc(S(=O)(=O)NC(CC(C)C)C(=O)NCCc3ccccc3)ccc21 (centres undefined) returned Tau fluor cs 0.4%, Tau FP inhib -10.3% and Tau ThT inhib 5.6%.
For CCCn1nc(C(=O)NCc2ccc3c(c2)OCO3)c2ccccc2c1=O the results were Tau fluor cs -9.3%, Tau FP inhib 3.5%, Tau ThT inhib -1.0%, RORgamma inh 21.6% and Gal4-VP16 FLuc -6.8%.
For CCN(C(=O)CSc1nnc(-c2cc3occc3n2C)n1-c1ccccc1C)c1ccccc1 the results were Tau fluor cs -3.1%, Tau FP inhib -2.0% and Tau ThT inhib -10.8%.
For CCc1ccccc1NC(=S)N(Cc1ccco1)C(C)c1cccs1 (centres undefined) the results were Tau fluor cs -5.2%, Tau FP inhib 4.4%, Tau ThT inhib 1.8%, RORgamma inh 11.2µM* and Gal4-VP16 FLuc -7.2%[10 µM].
CCOc1ccc(NC(=S)Nc2ccc(OC)cc2)cc1 was read as Tau fluor cs -19.7%, Tau FP inhib 3.4%, Tau ThT inhib inconclusive, RORgamma inh 7.94µM* and Gal4-VP16 FLuc inconclusive.
`N#CC1=C(N)N2C(=C(C#N)C1c1ccccc1)Sc1ccccc12` (centres undefined) gave Tau fluor cs -4.9%, Tau FP inhib -2.9%, Tau ThT inhib -14.0%, RORgamma inh -5.2% and Gal4-VP16 FLuc 10.3%.
`O=C(COC(=O)CCc1c[nH]c2ccccc12)NC(c1ccccc1)c1ccccc1` gave Tau fluor cs 14.1µM*[quencher], Tau FP inhib inconclusive, Tau ThT inhib -9.2%, RORgamma inh 13.2% and Gal4-VP16 FLuc -10.5%.
